The whole screen tested about 4,100 compounds, of which about 1,600 (39%) were called active. Another 25% or so got no clear call; they are omitted. The call rests on the fitted dose curve; in most records, active means well fitted inhibition curve with a large enough effect; inconclusive means small, poorly fitted or top-dose-only effect; inactive means no such curve, though single readings can be large or run the other way. The list shows a part of the results.
Potency means the concentration at half of the fitted maximal effect.

The nature of this assay: qHTS Validation assay for Inhibitors of Plasmodium falciparum Dd2 growth in vitro. Further: nearly all actives have a fitted effect of over 70% in size. Conditions: P. falciparum Dd2 in RBCs, SYBR Green growth, 72 h; series mostly up to 28.7 µM. In short, it runs like this: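 P. falciparum Dd2-infected red blood cells (2.5% hematocrit, 0.3% parasitemia) grown 72 h at 37 °C under 5% O2 with compounds in a titration, 29 uM to 0.5 nM final. Growth read as SYBR Green-1 fluorescence after ~16 h lysis; artesunate 300 nM as positive control.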
In general terms: In qHTS, concentration-response curves come from the screen itself.
`CCN(CC)S(=O)(=O)c1ccc(N2CCCCC2)c(NC(=O)C2=COCCO2)c1`: the Potency was 6.68 µM (active).

Consider `CN(C)c1cc(=O)c2ccnc(N3CCN(c4ccccn4)CC3)c2o1`, for which the Potency entry is “inactive”.

With `CCOc1ccc2nc(C)cc(Nc3ccc4c(c3)OCCO4)c2c1`, the Potency is 6.68 µM (active).

For the compound `CCOc1cc(CNCC(O)c2ccccc2)cc(Cl)c1OC` (configuration not stated), the Potency was 3.35 µM (active).

Consider `COc1ccc(-c2noc(-c3cccn3CC(=O)Nc3cccc(Cl)c3C)n2)cc1F`, for which the Potency entry was “inactive”.

`CCc1cccc(OC2CN(C(=O)C3CCCN(CC(N)=O)C3)C2)c1` (configuration not stated): the Potency result is “inactive”.

On to `Cc1cc(OCCn2cc(C(=O)c3ccco3)c3ccccc32)ccc1Cl`, for which the Potency is 5.31 µM (active).

As for `Cc1ccccc1-n1c(=O)/c(=C\c2ccco2)s/c1=C(/C#N)C(=O)Nc1ccccc1`, the Potency is 5.31 µM (active).

As to `COCCNC(=O)c1ccc(OC2CCN(C/C=C/c3ccc(F)cc3)CC2)c(Cl)c1`, the Potency is 10.6 µM (active).

As to `CC1CCCCN1S(=O)(=O)c1ccc(C(=O)Nc2ccccc2-c2nc3ccccc3[nH]2)cc1` (configuration not stated), the Potency is 7.5 µM (active).

As for `CC1CCCCN1Cc1c(O)ccc2c(=O)c(-c3nc4ccccc4s3)c(N)oc12` (configuration not stated), the Potency was 1.06 µM (active).

Consider `COCCc1noc([C@@H]2CN(Cc3ccc(C)o3)C[C@H]2CO)n1`, for which the Potency entry was “inactive”.

Take `CC(C)c1ccc(-c2noc(SCC(=O)N(C)c3ccc(F)cc3)n2)cc1`: the Potency is 0.944 µM (active).

`CCCN1C(CC(C)C)=NS(=O)(=O)c2cc(NC(=O)c3cccs3)ccc21`: the Potency was 0.335 µM (active).

For `O=c1c(NCCc2ccccc2)c(-c2ccccc2)c1=O`, the Potency result was “inactive”.

In the case of `COC(=O)[C@@H]1Cc2c([nH]c3ccccc23)[C@H]2C[C@H](N3CCCCC3)C[C@@H](c3ccccc3F)N21`, the Potency was 5.96 µM (active).

Consider `COc1ccccc1N1CCN(C(c2cc3ccc(C)cc3[nH]c2=O)c2nnnn2C2CCCC2)CC1` (configuration not stated), for which the Potency was 7.5 µM (active).

As for `COc1ccc(C2=CC(c3ccc(F)cc3)n3ncc(C(=O)Nc4ccc(C)cc4)c3N2)cc1` (configuration not stated), the Potency was 2.37 µM (active).

`CN1c2cc(C(=O)Nc3ccc(S(N)(=O)=O)cc3)ccc2C(=O)N2CCCCC21` (configuration not stated): the Potency result was “inactive”.

Consider `COc1cc(NC(=O)c2cc(-c3cccs3)on2)c(OC)cc1Cl`, for which the Potency result was “inactive”.

In the case of `CC(C)CN1C(=O)c2cccn2CC1CNC(=O)c1ccccc1` (configuration not stated), the Potency result was “inactive”.

`Cc1ccc(-c2nc(C)c(C(=O)O)s2)cc1`: the Potency result was “inactive”.

`Cc1ccc(Cn2nnc(C(=O)Nc3ccc(F)c(F)c3)c2N)cc1`: the Potency entry is “inactive”.

As for `O=C1c2cc(N3CCOCC3)nc(-c3ccccc3)c2CN1Cc1ccccc1`, the Potency is 21.7 µM (active).

As for `COc1ccc(Nc2cc(C)nc(NCc3ccccc3)n2)cc1`, the Potency is 13.3 µM (active).

For the compound `COc1ccc(NC(=O)c2nnn(Cc3ccccc3C)c2N)c(OC)c1`, the Potency entry is “inactive”.

On to `COc1cc(C)ccc1OCCSc1nc2ccc(NC(=O)c3ccc(F)cc3)cc2s1`, for which the Potency was 10.6 µM (active).

On to `c1cc(-c2noc([C@@H]3Cc4nc[nH]c4CN3CC3CCCCC3)n2)ccn1`, for which the Potency was 21.7 µM (active).

As to `CCOc1ccccc1C(=O)Nc1nc2c(s1)CC(C)CC2` (configuration not stated), the Potency entry was “inactive”.

As for `COc1ccc(CCNC(=O)c2cc(C(=O)c3cc(Cl)ccc3O)cn(CCc3ccc(OC)cc3)c2=O)cc1`, the Potency was 3.76 µM (active).

For the compound `COc1cc2c(cc1OC)CN(c1ccc3ccccc3n1)CC2`, the Potency entry was “inactive”.

Consider `COc1cc2nc(NCc3ccccc3)n3nc(-c4ccccc4)nc3c2cc1OC`, for which the Potency is 0.422 µM (active).

For the compound `COc1ccc(C(=O)N2CCCC(n3cc(-c4nc(C(C)C)no4)nn3)C2)cn1` (configuration not stated), the Potency result is “inactive”.

For the compound `N/C(=N\OC(=O)c1cccc(F)c1)c1ccccn1`, the Potency result was “inactive”.

Take `CCCC(=O)Nc1sc2c(c1C(=O)Nc1ccccn1)CCCC2`: the Potency entry was “inactive”.

Regarding `COC(=O)c1ccc2nc(C)cc(Nc3ccc(O)cc3)c2c1`, the Potency was 9.44 µM (active).

`C[C@H](C(=O)N1CCCC1)C1CC[C@@]2(C)Cc3sc(NC(=O)C4CC4)nc3[C@@H](C)[C@@H]2[C@H]1O` (some centres not stated): the Potency entry was “inactive”.

Take `Cc1ccc(Nc2nc3nonc3nc2Nc2cccc(C(F)(F)F)c2)cc1Cl`: the Potency was 2.11 µM (active).

For the compound `COCc1nncn1C1CCN(C(=O)c2ccc(C)c(C)c2)CC1`, the Potency result was “inactive”.

As for `NCCn1cc(C(=O)N2CCCC(c3[nH]ncc3Cc3ccccc3)C2)nn1` (configuration not stated), the Potency result is “inactive”.

Take `Cc1cccc(-c2ccc3c(c2)C(=O)N2C[C@H](O)C[C@H]2C(=O)N3)c1C`: the Potency entry was “inactive”.

With `CCCCOc1ccc(NC2=NC3(CCCCC3)N=C(N)N2)cc1`, the Potency was 8.41 µM (active).

Regarding `COc1cc(=O)n2c(c1C(=O)Nc1ccc(N(C)C)cc1)CCCC2`, the Potency was 10.6 µM (active).

As for `COc1cc(NC(=O)CSc2nc(-c3ccc(C(C)C)cc3)no2)cc(OC)c1`, the Potency was 0.842 µM (active).

Take `O=C1NCN(c2ccccc2)C12CCN(CCCC(c1ccc(F)cc1)c1ccc(F)cc1)CC2`: the Potency is 5.31 µM (active).

On to `CC1=C(C(=O)Nc2ccc(C)cc2C)C(c2ccc([N+](=O)[O-])cc2)n2ncc(C(=O)Nc3ccc(F)cc3)c2N1` (configuration not stated), for which the Potency is 2.99 µM (active).

With `CCc1nnc(NC(=O)c2cc(Cl)ccn2)s1`, the Potency entry is “inactive”.

Turning to `CCN(CC)C(=O)Cn1c(=O)n(-c2ccc(Cl)cc2)c(=O)c2c3c(sc21)CCCCC3`, the Potency result is “inactive”.

In the case of `COc1ccc(-c2c(C)nn3c(N)c(C#N)cnc23)cc1OC`, the Potency is 1.68 µM (active).

Take `CCOC(=O)C1(Cc2ccccc2Cl)CCNCC1`: the Potency was 2.66 µM (active).

With `OC[C@H]1CCN(Cc2ccc(-c3cccc(Cl)c3Cl)o2)C[C@@H]1O`, the Potency result was “inactive”.

For `O=C(CC1C(=O)NCCN1Cc1cccc(Oc2ccccc2)c1)NCc1ccco1` (configuration not stated), the Potency entry was “inactive”.

`COc1cccc(CNC(=O)CN2C(=O)NC3(CCC(C(C)(C)C)CC3)C2=O)c1` (configuration not stated): the Potency entry was “inactive”.

For `CN(C)CCN1C(=O)c2oc3ccc(Cl)cc3c(=O)c2C1c1cccc(Br)c1` (configuration not stated), the Potency is 0.531 µM (active).

`O=C(NCc1ccc(Cl)cc1)C1CCN(S(=O)(=O)c2cccc3nonc23)CC1`: the Potency result is “inactive”.

With `CCCN1CCC2(CCN(C(=O)c3cccc(Cl)c3)CC2)Oc2ccccc21`, the Potency entry was “inactive”.

On to `COc1ccc2[nH]c3c(c2c1)CCNC31CCN(C(=O)C(C)(C)C)CC1`, for which the Potency entry is “inactive”.

Turning to `Cn1nccc1C(=O)N1CCC2(CC1)NCCc1c2[nH]c2ccccc12`, the Potency result was “inactive”.

As to `c1ccc2sc(Sc3ncnc4sccc34)nc2c1`, the Potency is 0.944 µM (active).

Turning to `Nc1ccc(NC(=O)c2cccc(C(=O)Nc3ccc(N)cc3Cl)c2)c(Cl)c1`, the Potency entry is “inactive”.

As to `O=C1NCCCCCCN(Cc2ccncc2)[C@@H]2CN(C(=O)NC3CCCCC3)CC[C@@H]12`, the Potency entry is “inactive”.

On to `CSc1nnc(-c2cc3ccccc3cc2O)n1C`, for which the Potency was 7.5 µM (active).

With `O=C(Nc1ccc(Cl)cc1)Nc1nc(-c2ccccc2O)cs1`, the Potency was 6.68 µM (active).

In the case of `CC(C)C(=O)NCC1CN(Cc2ccccc2)C(=O)c2c(ccnc2-c2ccc(OCC(=O)O)cc2)O1` (configuration not stated), the Potency is 2.11 µM (active).

`Cc1cn2nc(-c3nc(C4CCCN(C(=O)Cc5ccsc5)C4)no3)cc2c(=O)[nH]1` (configuration not stated): the Potency entry was “inactive”.

For `CCOC(=O)c1cc(C)n(Cc2ccc(OCC)c(OC)c2)c1C`, the Potency was 10.6 µM (active).

With `CCc1ccc(NC(=O)C(=O)NCC(c2ccc3c(c2)OCO3)N2CCOCC2)cc1` (configuration not stated), the Potency entry was “inactive”.

As for `CC(C)(C)c1ccc(OCCn2ccccc2=O)cc1`, the Potency result was “inactive”.

For `O=C(c1ccc([N+](=O)[O-])o1)N1CCN(c2nc3c(Cl)cccc3s2)CC1`, the Potency was 4.22 µM (active).

Turning to `COc1ccc(CNC(=O)C2CCN(C(=O)c3cc4c(=O)[nH]c(C)cn4n3)CC2)cc1`, the Potency result is “inactive”.

On to `CC1CCC2(CC1)NC(=O)N(CC(=O)Nc1ccc(Cl)cc1)C2=O` (configuration not stated), for which the Potency entry was “inactive”.

As for `CCCCNC(=O)c1cccc2c1CCN2S(=O)(=O)c1cccc(C)c1`, the Potency entry was “inactive”.

Take `Cc1ccc(Cl)cc1NC(=O)c1cc2ccccc2cc1O`: the Potency is 1.5 µM (active).

For `CCOc1ccccc1C(=O)N1CC(=O)Nc2ccc(Cl)cc2C1c1ccccc1` (configuration not stated), the Potency was 9.44 µM (active).

Take `COc1ccc2cc1Nc1ccc(cc1)C[C@H](NCc1cccc(C(=O)O)c1)C(=O)N(C)[C@H](C(=O)Nc1ccccc1OCc1ccccc1)C2`: the Potency is 4.73 µM (active).

On to `COc1cc(-c2ccnc3nc(Cc4ccc(F)cc4)nn23)cc(OC)c1OC`, for which the Potency result was “inactive”.

For the compound `CCOC(=O)c1cccc(NC(=O)Cn2ncc3c4ccccc4n(Cc4ccccc4)c3c2=O)c1`, the Potency entry is “inactive”.

As for `CCC(C)NC(=O)CSc1nc2cc3c(cc2c(=O)n1CCCC(=O)NCc1ccc2c(c1)OCO2)OCO3` (configuration not stated), the Potency result is “inactive”.

In the case of `O=C(Nc1ccccc1)N1CCC(N2CC(OCC3CC3)C23CCOCC3)CC1` (configuration not stated), the Potency entry was “inactive”.

For `COc1cccc(CN2C(=O)OC3(CCN(Cc4c[nH]c5ccccc45)CC3)C2(C)c2cccnc2)c1` (configuration not stated), the Potency is 8.41 µM (active).

On to `COc1cc(Cn2nnc3ccccc32)cc(Br)c1O`, for which the Potency entry is “inactive”.

`Oc1cc2c(cc1CN1CCN(c3cccc(C(F)(F)F)c3)CC1)CCC2`: the Potency was 0.944 µM (active).

Take `CCN(CC)CCNc1ccnc2cc(Cl)ccc12`: the Potency was 0.211 µM (active).

Take `Cc1cccc(C(=O)N2CCc3cc(CNC(=O)c4ccc(Br)o4)ccc32)c1`: the Potency was 9.44 µM (active).

For the compound `COc1cccc(Nc2ccc3c(n2)C(C)(C(=O)NC2CCN(C)CC2)CN(C)C3)c1` (configuration not stated), the Potency was 17.2 µM (active).

As to `Cc1c(Cl)cccc1NC(=O)CCCn1nc(C)c2sc3ccccc3c2c1=O`, the Potency result was “inactive”.

In the case of `O=c1[nH]c(N2CCOCC2)nc2c1CCN(Cc1ccc(Cl)cc1F)CC2`, the Potency is 3.35 µM (active).

Source of the values: PubChem BioAssay AID1347416 (National Center for Advancing Translational Sciences (NCATS), 2020).
